Measurements: PubChem BioAssay AID2283166 (EPA ToxCast)
Records with an inconclusive call do not appear. Calls of active or inactive are those of the source. How the source made its calls: active means hit-call score of the fitted dose curve at least 0.9, where 1 is the maximum; inconclusive means response in the unintended direction; inactive means score below 0.9.

Each compound was assayed against human Interleukin-1 Receptor-Associated Kinase 4 (IRAK4), IRAK4 (gene 51135) (UniProt Q9NWZ3) (assay: NVS_ENZ_hIRAK4: NovaScreen (NVS) Enzymatic Assay for human Interleukin-1 Receptor-Associated Kinase 4 (IRAK4)).
Experimental: NVS_ENZ_hIRAK4 is a biochemical, single-readout assay that uses extracted gene-proteins in a cell-free assay. Measurements were taken 1 hour after chemical dosing in a 384-well plate.NVS_ENZ_hIRAK4 is one of one assay component(s) measured or calculated from the NVS_ENZ_hIRAK4 assay. It is designed to make measurements of enzyme activity, a form of enzyme reporter, as detected with fluorescence intensity signals by Fluorescence and electrophoretic mobility shift technology.Data from the assay component NVS_ENZ_hIRAK4 was analyzed into 1 assay endpoint. This assay endpoint, NVS_ENZ_hIRAK4, was analyzed in the positive analysis fitting direction relative to DMSO as the negative control and baseline of activity. Using a type of enzyme reporter, loss-of-signal activity can be used to understand changes in the enzymatic activity as they relate to the gene IRAK4. Furthermore, this assay endpoint can be referred to as a primary readout, because this assay has produced […] where this one serves a enzymatic activity function. To generalize the intended target to other relatable targets, this assay endpoint is annotated to the kinase intended target family, where the subfamily is […].
Binding assays used specific radioligands (tritiated, iodinated) with non-radioactive competitive displacement ligands in agonist or antagonist protocols (as indicated) and various reference compounds and inhibitors to titrate specific binding to receptors and transporters. Most enzyme assays (CYPs, kinases, phosphatases, proteases, HDACs) used recombinant protein and specific substrates (fluorescence mostly, some colorimetric and radioactive) and inhibitors, followed by a biochemical separation of substrate and product. All assays for the biochemical HTS were initially run in duplicate at a single concentration (10 uM for CYP450 assays and 25 uM for all others). Assay-chemical combinations meeting a pre-defined threshold (e.g., 30% inhibition and other criteria defined below) were then run in singleton concentration-response format with maximum concentration of 20 uM for CYPs and 50 uM for all others. Each assay was run with positive and negative controls, and concurrent controls on every plate. The follow-up (secondary) screen tested active chemical-pairs in concentration series, as well as a few additional assays not tested in the primary screen, some selected negative inactives, and several cases re-run in the concentration series for confirmatory purposes.

human Interleukin-1 Receptor-Associated Kinase 4 (IRAK4), IRAK4 (gene 51135), sequence (Q9NWZ3 whole entry, looked up): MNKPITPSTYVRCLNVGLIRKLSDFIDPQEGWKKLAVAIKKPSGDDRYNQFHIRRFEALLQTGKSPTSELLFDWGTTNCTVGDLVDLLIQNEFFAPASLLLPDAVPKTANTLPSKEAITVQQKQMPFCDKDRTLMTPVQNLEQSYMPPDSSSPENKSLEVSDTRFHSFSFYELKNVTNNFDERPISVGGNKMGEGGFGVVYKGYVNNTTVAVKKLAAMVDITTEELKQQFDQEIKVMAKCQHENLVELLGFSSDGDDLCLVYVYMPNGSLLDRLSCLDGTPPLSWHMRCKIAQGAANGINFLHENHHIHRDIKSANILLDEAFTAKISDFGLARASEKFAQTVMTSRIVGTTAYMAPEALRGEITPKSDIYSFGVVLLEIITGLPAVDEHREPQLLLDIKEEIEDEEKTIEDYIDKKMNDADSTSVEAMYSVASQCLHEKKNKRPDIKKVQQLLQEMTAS

Question: Which outcome does the source give for CCOC(=O)C(Cl)Cc1cc(-n2nc(C)n(C(F)F)c2=O)c(F)cc1Cl (stereo not given) here?
Answer: inactive

Question: With COP(=S)(OC)Oc1ccc([N+](=O)[O-])cc1 as the compound, how does the outcome read?
Answer: inactive

Question: Which outcome does the source give for CCCCNC(=O)OCC#CI here?
Answer: inactive

Question: Which outcome does the source give for CNC(=S)S here?
Answer: inactive

Question: For Cc1ccc(N=CN(C)C=Nc2ccc(C)cc2C)c(C)c1, which outcome is on record?
Answer: inactive
